# Data taken from PubChem BioAssay (NCATS).
# Values joined by “and” are separate entries in the source; they are usually repeats but may differ in a detail not shown here. Identical values can stand only once. Records with an inconclusive call do not appear. Where a call stands in place of a potency, no number is given. Values without a mark were called inactive. Active and inactive are the calls of the source. Calls follow the shape of the dose curve; as a rule, active = well fitted curve in the direction sought with a large enough effect; inconclusive = small, poorly fitted or top-dose-only effect, or another doubt; inactive = no such curve, though single readings can be large; an effect the other way counts as inactive or inconclusive.
# Key:
# [1] = target: Cellular tumor antigen p53 (Homo sapiens) (UniProt P04637); experiment: Primary qHTS for small molecule compounds that upregulate eGFP-tagged delta133p53alpha (in N-terminal) cells. (AID 2060322); details: NCI-H358 eGFP-delta133p53alpha fluorescence, 24 h; activation: active compounds read high; also: nearly all actives have a fitted effect of over 75% in size; also: potency is read from the fitted curve at half-maximal effect;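 as to activation: cells pre-induced with doxycycline then dosed without doxycycline; series mostly up to about 56 µM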
# Sequence of Cellular tumor antigen p53 (Homo sapiens) (P04637 whole entry, looked up): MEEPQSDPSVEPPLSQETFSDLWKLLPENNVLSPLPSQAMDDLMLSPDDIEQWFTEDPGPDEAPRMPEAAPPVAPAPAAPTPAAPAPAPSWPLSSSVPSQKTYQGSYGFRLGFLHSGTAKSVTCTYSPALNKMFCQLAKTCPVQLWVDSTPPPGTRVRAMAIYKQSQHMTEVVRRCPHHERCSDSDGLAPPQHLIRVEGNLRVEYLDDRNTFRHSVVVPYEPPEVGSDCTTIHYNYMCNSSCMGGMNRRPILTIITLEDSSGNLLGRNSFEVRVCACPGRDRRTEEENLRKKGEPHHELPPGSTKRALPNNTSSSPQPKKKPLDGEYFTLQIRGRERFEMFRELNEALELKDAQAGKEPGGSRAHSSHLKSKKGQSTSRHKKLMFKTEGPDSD
# How it was run: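 NCI-H358 cells pre-induced 24 h with 10 ng/ml doxycycline for eGFP-delta133p53alpha, plated dox-free and exposed 24 h at 37C to titrated compounds. Fixed, Hoechst-stained; gated GFP peak intensity by laser scanning cytometry, normalized to DMSO (0%) and 57.5 uM 5-azacytidine (100%).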
# [2] = target: Aldehyde dehydrogenase, mitochondrial (Homo sapiens) (UniProt P05091); experiment: qHTS for Inhibitors of the Aldehyde Dehydrogenase Family (ALDH2) Primary screen (AID 2061308); also: nearly all actives have a fitted effect of over 55% in size
# [3] = target: Retinal dehydrogenase 2 (Homo sapiens) (UniProt O94788); experiment: qHTS for Inhibitors of the Aldehyde Dehydrogenase Family (ALDH1A2) Confirmation screens (AID 2061314); also: nearly all actives have a fitted effect of over 65% in size
# [4] = target: Retinaldehyde dehydrogenase 3 (Homo sapiens) (UniProt P47895); experiment: qHTS for Inhibitors of the Aldehyde Dehydrogenase Family (ALDH1A3) Primary screen (AID 2061315)
# [5] = target: Aldehyde dehydrogenase 1A1 (Homo sapiens) (UniProt P00352); experiment: qHTS for Inhibitors of the Aldehyde Dehydrogenase Family (ALDH1A1) Confirmatory screens (AID 2061316); also: potency is read from the fitted curve at half-maximal effect; nearly all actives have a fitted effect of over 65% in size
compound,measurement,setting,value
CC1(C)CC[C@]2(C(=O)O[C@@H]3O[C@H](CO)[C@@H](O)[C@H](O)[C@H]3O)CC[C@]3(C)C(=CCC4[C@@]5(C)C[C@@H](O)[C@H](O)[C@@](C)(CO)C5CC[C@]43C)C2[C@@H]1O (some centres undefined),activation,[1],8.93%
same,Potency,[2],inactive
same,Potency,[3],inactive
same,Potency,[4],inactive
CC1(C)CC2C(C1)C1(C)CCC13OC3(CO)C2O (centres undefined),activation,[1],-14.3%
same,Potency,[2],inactive
same,Potency,[4],inactive
COC(=O)c1ccc(OC(CO)C(O)c2ccc(O)c(OC)c2)c(OC)c1 (centres undefined),activation,[1],9.82%
same,Potency,[2],inactive
same,Potency,[3],inactive
Cc1ccc(CNc2ncnc3ccc(-c4ccc(CO)o4)cc23)o1,activation,[1],-4.46%
same,Potency,[2],inactive
same,Potency,[3],inactive
same,Potency,[4],inactive
same,Potency,[5],4 µM (active)
O=C1Nc2ccc(O)cc2O[C@H]1O[C@@H]1O[C@H](CO)[C@@H](O)[C@H](O)[C@H]1O,activation,[1],-16.8%
same,Potency,[2],inactive
same,Potency,[4],inactive
CCC(C)C(=O)OC1CC(O)C23C4OCC5(C(O)CC2C1(C)C(O)O4)C3C(=O)C(O)C1(C)C(O)(c2ccoc2)CC2OC251 (centres undefined),activation,[1],5.34%
same,Potency,[2],inactive
same,Potency,[4],inactive
C=CC1(C)CC(OC(=O)C(=C)C(O)COC(C)=O)C(C(=C)C(=O)OC)C(O)C1C(=C)CO (centres undefined),activation,[1],-2.29%
same,Potency,[2],inactive
same,Potency,[4],inactive
FC(F)(F)c1ccc(Nc2nc3ccc(Oc4ccnc(-c5ncc(C(F)(F)F)[nH]5)c4)cc3[nH]2)cc1,activation,[1],-7.84% and 12.4%
same,Potency,[2],inactive
same,Potency,[4],inactive
O=C(Nc1ccccc1-c1cn2c(CN3CCNCC3)csc2n1)c1ccc2ccccc2n1,activation,[1],11%
same,Potency,[2],inactive
same,Potency,[4],inactive
COC(=O)C1=CO[C@@H](O[C@@H]2O[C@H](CO)[C@@H](O)[C@H](O)[C@H]2O)[C@H]2[C@@H]1[C@H](O)C[C@]2(C)O,activation,[1],3.57%
same,Potency,[2],inactive
same,Potency,[4],inactive
CCC(CC)C(=O)Nc1sc2c(c1C#N)CCC(C(C)(C)CC)C2 (centres undefined),activation,[1],-3.34%
same,Potency,[2],inactive
same,Potency,[4],inactive
COc1c(C)c(OCC(O)C(C)(C)O)cc2c1CNC2=O (centres undefined),activation,[1],-1.79%
same,Potency,[2],inactive
same,Potency,[4],inactive
Nc1nc(O)c(C2=C3C(=Nc4ccccc43)C(=O)NCC2)[nH]1,activation,[1],-1.79%
same,Potency,[2],inactive
same,Potency,[4],inactive
C[C@@H]1CC[C@]2(C)C3(C)CC[C@@]2(OC3=O)[C@@]12C[C@H](c1ccoc1)OC2=O,activation,[1],26.7%
same,Potency,[2],inactive
same,Potency,[4],inactive
CC1=C2C[C@@]3(C)C(CCC[C@@H]3C)C(O)C2(O)OC1=O (some centres undefined),activation,[1],0%
same,Potency,[2],inactive
same,Potency,[4],inactive
COc1cc(CO)ccc1O[C@@H]1O[C@H](CO)[C@@H](O)[C@H](O)[C@H]1O,activation,[1],-7.14%
same,Potency,[2],inactive
same,Potency,[4],inactive
COC1CC(O[C@H]2CC[C@@]3(C)C(CCC4C3[C@H](OC(C)=O)[C@@H](OC(=O)/C=C/c3ccccc3)[C@]3(C)C(C(C)=O)CC[C@]43O)C2)OC(C)C1OC1CC(OC)C(OC2CC(OC)C(OC3OC(C)C(OC4OC(CO)C(O)C(O)C4O)C(OC)C3O)C(C)O2)C(C)O1 (some centres undefined),activation,[1],-13%
same,"activity change, negative = inhibition",[2],6.42% [at 11.2 µM]
same,"activity change, negative = inhibition",[4],5.71% [at 11.2 µM]
C=C1[C@H](OC(C)=O)[C@H]2[C@@H](OC(=O)c3ccccc3)[C@@H](C)C[C@]2(O)[C@@H](OC(C)=O)[C@H](C)/C=C/C(C)(C)C(=O)[C@H](OC(C)=O)[C@H]1OC(C)=O,activation,[1],-3.57%
same,Potency,[2],inactive
same,Potency,[4],inactive
CC(C)=CCC/C(C)=C/CO[C@@H]1O[C@H](CO)[C@@H](OC(=O)/C=C/c2ccc(O)cc2)[C@H](O[C@@H]2O[C@@H](C)[C@H](O)[C@@H](O)[C@H]2O)[C@H]1O,activation,[1],19.6%
same,Potency,[2],inactive
same,Potency,[4],inactive
Cc1cc(-c2ncc(-c3cccnc3)cc2/C=C/c2ccccc2)cnc1-c1cccnc1,activation,[1],15.7%
same,Potency,[2],inactive
same,Potency,[4],inactive
O=C(O)c1cc(O[C@@H]2O[C@H](CO)[C@@H](O)[C@H](O)[C@H]2O)ccc1O,activation,[1],-3.05%
same,Potency,[2],inactive
same,Potency,[4],inactive
CSCC1OC(n2cnc3c(N)ncnc32)C(O)C1O (centres undefined),activation,[1],6.11%
same,Potency,[2],inactive
same,Potency,[4],inactive
O=C(OCCOCCO)c1ccccc1Nc1cccc(C(F)(F)F)c1,activation,[1],-13% and -1.67%
same,Potency,[2],inactive
same,Potency,[4],inactive
CC(=O)O[C@H]1CC(C)(C)CC2[C@]13CO[C@@]21CCC2[C@@]4(C)CC[C@H](O[C@@H]5OC[C@H](O[C@@H]6O[C@H](CO)[C@@H](O)[C@H](O)[C@H]6O[C@@H]6OC[C@@H](O)[C@H](O)[C@H]6O)[C@H](O)[C@H]5O[C@@H]5O[C@H](CO)[C@@H](O)[C@H](O)[C@H]5O)[C@@](C)(CO)C4CC[C@@]2(C)[C@]1(C)C[C@H]3O (some centres undefined),activation,[1],-17.9%
same,Potency,[2],inactive
same,Potency,[4],inactive
CC(C)(C)Nc1nc2cc(Cl)c(Cl)cc2nc1S(C)(=O)=O,Potency,[1],3.38 µM (active)
same,Potency,[2],inactive
same,Potency,[4],inactive
OC[C@@]1(O)CO[C@H](OC[C@H]2O[C@@H](OC(CCCCc3ccc(O)cc3)CCc3ccc(O)cc3)[C@H](O[C@H]3OC[C@](O)(CO)[C@H]3O)[C@@H](O)[C@@H]2O)[C@@H]1O (some centres undefined),activation,[1],-2.29%
same,Potency,[2],inactive
same,Potency,[4],inactive
CC1(C)CC[C@]2(C(=O)O)[C@H](O)C[C@]3(C)C(=CCC4[C@@]5(C)CC[C@H](O[C@@H]6OC[C@@H](O)[C@H](O)[C@H]6O)[C@@](C)(C(=O)O)C5CC[C@]43C)[C@@H]2C1 (some centres undefined),activation,[1],6.11%
same,Potency,[2],inactive
same,Potency,[4],inactive
